Results filed as inconclusive are left out. The source made the active and inactive calls. Unless noted, calls follow the shape of the full dose curve.
How the values were obtained:
[1] = Nuclear factor erythroid 2-related factor 2/antioxidant responsive element (Nrf2/ARE) small molecule agonists: qHTS cell viability counter screen in human keratinocytes (AID 1919968; active = well fitted curve in the direction sought with a large enough effect in the repeat runs; an effect the other way counts as inactive or inconclusive; also: nearly all actives have a fitted effect of over 55% in size)
In short: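 Parallel cytotoxicity read: KeratinoSens HaCaT cells, compound treatment 23 h, viability by CellTiter-Fluor fluorescence 1 h post-reagent.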

[2] = Nuclear factor erythroid 2-related factor 2/antioxidant responsive element (Nrf2/ARE) small molecule agonists: luciferase reporter gene qHTS assay in human keratinocytes (AID 1919969); also: nearly all actives have a fitted effect of over 35% in size; also: potency is read from the fitted curve at half-maximal effect
[3] = molecular target: Gonadotropin-releasing hormone receptor (Homo sapiens) (UniProt P30968); test: Human gonadotropin-releasing hormone receptor (GnRHR) small molecule agonists, calcium flux assay in GnRHR-HEK293 cells (AID 1920063); also: nearly all actives have a fitted effect of over 35% in size
In short: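 Calcium flux, agonist mode, human GnRHR stably integrated in HEK293; dye 1 h at 37 C before compound; Ex/Em=480/540 kinetic read, 3 min; 15 concentrations, triplicate.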

[4] = molecular target: KiSS-1 receptor (Homo sapiens) (UniProt Q969F8); test: Human kisspeptin (KISS1R) small molecule agonists, calcium flux assay in KISS1R-HEK293 cells (AID 1920064; active = well fitted curve in the direction sought with a large enough effect in the repeat runs; an effect the other way counts as inactive or inconclusive)
In short: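 Triplicate 15-concentration series were applied to dye-loaded human KISS1R HEK293 cells, and agonist-evoked calcium fluorescence was captured for 3 min.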

[5] = G protein-coupled receptor (GPCR) small molecule agonists, calcium flux assay: HEK293 wild type cell line counter screen (AID 1920065)
In short: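 Non-specific calcium responders were flagged by adding DMSO-dissolved compounds to dye-loaded cells and reading 480/540 nm fluorescence each second for 3 min; ATP served as positive control.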

[6] = p53 small molecule agonists, cell-based qHTS assay with human liver microsomes: qHTS cell viability counter screen (AID 1963579); also: nearly all actives have a fitted effect of over 45% in size; also: potency is read from the fitted curve at half-maximal effect
In short: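 Cytotoxicity counter screen: p53RE-bla, 4,000 cells/well; 5 h settle, 37 C/5% CO2; cpd + HLM 0.5 mg/mL + NADPH 0.5 mg/mL (final); 16 h, 37 C; CellTiter-Glo, 30 min RT, luminescence.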

[7] = p53 small molecule agonists, cell-based qHTS assay with rat liver microsomes: qHTS cell viability counter screen (AID 1963580); also: nearly all actives have a fitted effect of over 45% in size
In short: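 After the beta-lactamase ratio was read, CellTiter-Glo was added to the same wells and luminescence measured at 30 min; cells had been treated 16 h at 37 C with compounds, rat liver microsomes and NADPH (0.5 mg/mL final each).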

[8] = molecular target: 5-hydroxytryptamine receptor 2A (Homo sapiens) (UniProt P28223); test: 5-hydroxytryptamine receptor 2A (HTR2A) small molecule antagonists, cell-based qHTS assay (AID 1963586); also: nearly all actives have a fitted effect of over 45% in size; also: potency is read from the fitted curve at half-maximal effect
In short: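 CHO cells stably expressing human HTR2A were plated for 18 h at 37 C, then loaded with calcium dye for 1 h. Compounds were preincubated 5 min at room temperature before DOI (4 nM solution) was added. Kinetic fluorescence was read for 3 min.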

[9] = molecular target: 5-hydroxytryptamine receptor 2A (Homo sapiens) (UniProt P28223); test: 5-hydroxytryptamine receptor 2A (HTR2A) small molecule agonists, cell-based qHTS assay (AID 1963587); also: nearly all actives have a fitted effect of over 30% in size; also: potency is read from the fitted curve at half-maximal effect
In short: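 CHO cells stably expressing human HTR2A, plated 18 h, loaded with calcium dye 1 h at 37 C. Agonist mode: compounds added and intracellular calcium fluorescence recorded kinetically for 2 min at 1 sec intervals.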

[10] = molecular target: Muscarinic acetylcholine receptor M1 (Homo sapiens) (UniProt P11229); test: Cholinergic receptor muscarinic 1 (CHRM1) small molecule antagonists, cell-based qHTS assay (AID 1963588); also: nearly all actives have a fitted effect of over 40% in size
In short: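 Compounds were tested at 15 concentrations in three independent runs. Dye-loaded CHRM1-CHO cells were exposed 5 min at room temperature before stimulation by acetylcholine added at 50nM. Intracellular calcium was read kinetically on FDSS for 3 min.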

[11] = molecular target: Muscarinic acetylcholine receptor M1 (Homo sapiens) (UniProt P11229); test: Cholinergic receptor muscarinic 1 (CHRM1) small molecule agonists, cell-based qHTS assay (AID 1963589); also: nearly all actives have a fitted effect of over 35% in size
In short: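 qHTS, 15-point titration, 3 independent runs: compounds pin-transferred onto dye-loaded CHRM1-CHO cells (human M1), calcium fluorescence followed every second to detect agonism.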

[12] = cAMP Responsive Elements (CRE) small molecule agonists, cell-based qHTS assay (AID 1963590)
In short: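 Quantitative HTS for CRE agonists: HEK 293T CRE-bla cells, overnight plating, 3 h compound incubation at 37 C/5% CO2, then 2 h room-temperature LiveBLAzer B/G FRET substrate loading.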

[13] = cAMP Responsive Elements (CRE) small molecule antagonists, cell-based qHTS assay (AID 1963591; active = well fitted inhibition curve with a large enough effect in the signal ratio in the repeat runs, not every such curve was filed as active; the % refers to the signal ratio)
In short: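 Fluorescence intensity from cleaved LiveBLAzer B/G substrate (2 h, room temperature) quantified CRE-bla activity in HEK 293T cells exposed 3 h to compound with 0.25 uM final NKH477.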

[14] = molecular target: Beta-2 adrenergic receptor (Homo sapiens) (UniProt P07550); test: Adrenergic beta2 receptor (ADRB2) small molecule antagonists, cell-based qHTS assay (AID 1963592); also: series mostly up to about 92 µM; nearly all actives have a fitted effect of over 50% in size
In short: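 Assay format: CHO-ADRB2 cells, 18-20hr seeding at 37C/5% CO2, then compound plus 1nM isoproterenol agonist mix for 0.5hr RT. Homogeneous time-resolved fluorescence cAMP detection after 1hr, expressed as 665/615 nm ratio.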

[15] = p53 small molecule agonists, cell-based qHTS assay: qHTS cell viability counter screen (AID 1963581); also: nearly all actives have a fitted effect of over 45% in size
In short: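 Multiplexed with the reporter read, a CellTiter-Glo step (30 min, room temperature) gauges ATP-based viability of HCT-116 p53RE-bla cells after 16 h compound incubation at 37 C.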

[16] = molecular target: D(2) dopamine receptor (Homo sapiens) (UniProt P14416); test: Dopamine D2 receptor (DRD2) small molecule agonists, cell-based qHTS assay (AID 1963594); also: nearly all actives have a fitted effect of over 35% in size; also: potency is read from the fitted curve at half-maximal effect
In short: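 HEK293 cells stably expressing human DRD2, pre-treated with PDE inhibitor Ro20-1724 (0.1 mM final) and compound 10 min at room temperature, then stimulated with NKH477 (200nM […]) for 30 min. cAMP read by HTRF (665/620 nm).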

[17] = molecular target: D(2) dopamine receptor (Homo sapiens) (UniProt P14416); test: Dopamine D2 receptor (DRD2) small molecule antagonists, cell-based qHTS assay (AID 1963595; active = well fitted inhibition curve with a large enough effect in the signal ratio in the repeat runs, with a control signal flat; the % refers to the signal ratio)
In short: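 HEK293 cells stably expressing DRD2, preincubated with 0.1 mM Ro20-1724 and compounds 10 min, were stimulated with 200 nM NKH477 plus 12 nM quinpirole for 30 min at room temperature; cAMP measured by HTRF (665/620 nm).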

[18] = p53 small molecule agonists, cell-based qHTS assay (AID 1963582; active = well fitted activation curve with a large enough effect in the signal ratio in the repeat runs, not every such curve was filed as active; the % refers to the signal ratio)
In short: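 Beta-lactamase reporter cells (p53RE-bla) treated with compounds for 16 h at 37 C; FRET substrate, 2 h, room temperature; fluorescence intensity.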

Measured: Potency

Gonadotropin-releasing hormone receptor (Homo sapiens), sequence (P30968 whole entry, looked up): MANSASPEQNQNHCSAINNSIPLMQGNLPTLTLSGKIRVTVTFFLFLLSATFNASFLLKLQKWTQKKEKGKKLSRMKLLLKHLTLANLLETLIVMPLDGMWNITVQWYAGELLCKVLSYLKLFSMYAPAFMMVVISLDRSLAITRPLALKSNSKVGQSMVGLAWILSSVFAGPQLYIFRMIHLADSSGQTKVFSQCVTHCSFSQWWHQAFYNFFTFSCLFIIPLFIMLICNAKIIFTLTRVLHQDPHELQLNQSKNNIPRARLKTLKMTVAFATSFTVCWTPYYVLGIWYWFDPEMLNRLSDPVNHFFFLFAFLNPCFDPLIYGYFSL
Beta-2 adrenergic receptor (Homo sapiens), sequence (P07550 whole entry, looked up): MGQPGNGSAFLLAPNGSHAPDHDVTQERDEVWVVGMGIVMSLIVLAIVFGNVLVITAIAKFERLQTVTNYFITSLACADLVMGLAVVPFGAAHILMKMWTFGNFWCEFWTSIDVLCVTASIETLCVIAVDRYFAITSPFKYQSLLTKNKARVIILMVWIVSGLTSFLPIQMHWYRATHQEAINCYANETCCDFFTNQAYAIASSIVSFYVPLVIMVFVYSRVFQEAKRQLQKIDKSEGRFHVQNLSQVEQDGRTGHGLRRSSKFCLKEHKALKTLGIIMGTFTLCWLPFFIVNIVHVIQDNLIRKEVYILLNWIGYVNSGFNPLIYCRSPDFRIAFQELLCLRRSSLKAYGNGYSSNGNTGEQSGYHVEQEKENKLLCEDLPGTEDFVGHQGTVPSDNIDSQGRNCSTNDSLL
5-hydroxytryptamine receptor 2A (Homo sapiens), sequence (P28223 whole entry, looked up): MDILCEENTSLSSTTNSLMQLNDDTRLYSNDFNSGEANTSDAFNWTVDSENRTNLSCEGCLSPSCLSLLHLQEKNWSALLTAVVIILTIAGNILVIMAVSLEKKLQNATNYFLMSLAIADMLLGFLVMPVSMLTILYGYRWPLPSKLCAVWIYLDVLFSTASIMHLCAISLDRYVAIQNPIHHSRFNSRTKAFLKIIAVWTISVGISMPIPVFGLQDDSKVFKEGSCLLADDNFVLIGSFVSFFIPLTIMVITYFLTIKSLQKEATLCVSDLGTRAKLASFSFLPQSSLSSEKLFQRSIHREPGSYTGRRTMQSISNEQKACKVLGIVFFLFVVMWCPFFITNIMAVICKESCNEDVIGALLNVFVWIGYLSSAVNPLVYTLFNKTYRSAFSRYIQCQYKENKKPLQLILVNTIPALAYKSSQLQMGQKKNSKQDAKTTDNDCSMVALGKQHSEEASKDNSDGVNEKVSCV
Muscarinic acetylcholine receptor M1 (Homo sapiens), sequence (P11229 whole entry, looked up): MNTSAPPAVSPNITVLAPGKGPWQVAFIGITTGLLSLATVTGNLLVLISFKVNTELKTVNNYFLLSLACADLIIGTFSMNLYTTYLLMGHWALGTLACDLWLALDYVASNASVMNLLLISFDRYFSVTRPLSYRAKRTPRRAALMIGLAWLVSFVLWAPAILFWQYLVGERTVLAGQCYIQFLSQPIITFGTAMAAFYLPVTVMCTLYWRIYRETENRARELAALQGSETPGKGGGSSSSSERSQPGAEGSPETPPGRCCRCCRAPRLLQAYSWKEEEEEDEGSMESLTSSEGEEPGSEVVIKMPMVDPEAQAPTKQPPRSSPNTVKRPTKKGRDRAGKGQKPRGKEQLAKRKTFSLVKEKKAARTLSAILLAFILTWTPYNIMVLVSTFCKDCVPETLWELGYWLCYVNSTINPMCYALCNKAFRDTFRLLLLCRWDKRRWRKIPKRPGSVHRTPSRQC
D(2) dopamine receptor (Homo sapiens), sequence (P14416 whole entry, looked up): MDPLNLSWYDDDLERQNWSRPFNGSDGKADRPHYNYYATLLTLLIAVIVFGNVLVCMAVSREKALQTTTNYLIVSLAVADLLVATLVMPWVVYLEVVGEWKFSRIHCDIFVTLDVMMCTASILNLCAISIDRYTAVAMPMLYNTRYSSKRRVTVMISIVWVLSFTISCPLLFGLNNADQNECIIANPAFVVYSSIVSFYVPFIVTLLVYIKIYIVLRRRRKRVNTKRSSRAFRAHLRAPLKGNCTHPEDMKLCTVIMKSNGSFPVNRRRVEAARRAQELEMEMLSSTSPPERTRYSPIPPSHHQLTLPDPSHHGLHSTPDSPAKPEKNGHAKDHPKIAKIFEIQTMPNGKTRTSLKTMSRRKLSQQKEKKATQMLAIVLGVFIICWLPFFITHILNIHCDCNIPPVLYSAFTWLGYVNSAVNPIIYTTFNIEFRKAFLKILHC
KiSS-1 receptor (Homo sapiens), sequence (Q969F8 whole entry, looked up): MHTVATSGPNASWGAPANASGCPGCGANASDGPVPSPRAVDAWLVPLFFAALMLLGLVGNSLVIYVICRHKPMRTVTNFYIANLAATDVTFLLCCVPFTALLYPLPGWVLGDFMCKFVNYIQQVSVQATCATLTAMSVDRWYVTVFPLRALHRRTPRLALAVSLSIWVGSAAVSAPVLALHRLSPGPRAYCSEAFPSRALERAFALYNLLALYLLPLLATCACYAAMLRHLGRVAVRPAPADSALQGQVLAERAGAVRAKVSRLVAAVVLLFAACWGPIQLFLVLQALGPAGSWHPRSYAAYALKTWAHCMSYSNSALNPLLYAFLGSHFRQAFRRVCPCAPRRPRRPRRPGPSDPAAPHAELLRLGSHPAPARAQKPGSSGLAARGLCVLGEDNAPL

CSC(C)(C)/C=N/O
not listed: [15] | [16] | [17] | [18]
inactive: all other assays above

NCCc1cc(O)c(O)cc1O
active: [8] 18.3 µM | [9] 23.9 µM
not listed: [7] | [18]
inactive: all other assays above

COc1c2c(cc3c1OCO3)CCN(C)C2
active: [8] 16.3 µM | [9] 1.2 µM | [16] 6.68 µM
not listed: [6] | [18]
inactive: all other assays above

CCNc1nc(NC(C)C(C)C)nc(SC)n1 (configuration not stated)
not listed: [6] | [9] | [11] | [13] | [18]
inactive: all other assays above

CC(C)CC#N
not listed: [7] | [13] | [18]
inactive: all other assays above

O=C(O)[C@H](O)[C@@H](O)C(=O)O
not listed: [15] | [18]
inactive: all other assays above

COCc1cnc(C2=NC(C)(C(C)C)C(=O)N2)c(C(=O)O)c1 (configuration not stated)
not listed: [15] | [16] | [18]
inactive: all other assays above

CC(O)CCl (configuration not stated)
not listed: [7] | [8] | [18]
inactive: all other assays above

C=CCC1([C@H](C)CCC)C(=O)NC(=O)NC1=O
not listed: [8] | [9] | [10] | [11] | [15] | [18]
inactive: all other assays above

O=C(N[C@H]1CN2CCC1CC2)c1ccc2c(c1)OCCO2
not listed: [6] | [13] | [18]
inactive: all other assays above

CCCCC(CC)COP(=O)(Oc1ccccc1)Oc1ccccc1 (configuration not stated)
active: [2] 30.6 µM
not listed: [12] | [13] | [15] | [18]
inactive: all other assays above

Cc1cc(C(F)(C(F)(F)F)C(F)(F)F)ccc1NC(=O)c1cccc(I)c1C(=O)NC(C)(C)CS(C)(=O)=O
not listed: [15] | [18]
inactive: all other assays above

ClCCCCCCCl
not listed: [8] | [15] | [18]
inactive: all other assays above

CCC1(CC)C(=O)NC(=O)NC1=O
not listed: [15] | [17] | [18]
inactive: all other assays above

CC(C)(C)C(=O)C(Oc1ccc(Cl)cc1)n1cncn1 (configuration not stated)
not listed: [6] | [10] | [12] | [18]
inactive: all other assays above

CCOc1cccc(C2(N3CCN(c4ccccc4)CC3)CCC(C)CC2)c1 (configuration not stated)
not listed: [7] | [10]
inactive: all other assays above

O.O.O.O=C([O-])[C@H]([O-])[C@@H]([O-])C(=O)[O-].O=C([O-])[C@H]([O-])[C@@H]([O-])C(=O)[O-].[K+].[K+].[Sb+3].[Sb+3]
active: [2] 61.4 µM | [6] 36.5 µM
not listed: [15] | [18]
inactive: all other assays above

CC(C)(N)Cc1ccc(Cl)cc1
not listed: [9] | [15] | [16] | [18]
inactive: all other assays above

From PubChem BioAssay (Tox21)
